Assay results reported in the supplement of paper PMC11417369.
Over roughly 25,000 sequences, “ln(normalized median fluorescence intensity)” has its median near 9.3; the highest 2% begin near 10. Shown is part of a subset that was picked to be rich in the highest values.

These sequences were tested on PF3D7_0420300 AP2 domain 1 (GST-tagged) (assay: gcPBM binding intensity (ln(normalized median fluorescence intensity)); higher = stronger DNA binding).
Outline: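 The highest Masliner-normalised natural-log median intensity across replicate spots of either probe orientation is reported as binding intensity. GST-tagged P. falciparum DNA-binding domains expressed in E. coli were applied for 1 h to an Agilent 4 × 180k array of primer-extended double-stranded 36-bp intergenic genomic probes plus negative controls, and bound protein was detected with Alexa488 anti-GST antibody and scanned at 488 nm.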

| Sequence | gcPBM binding intensity (ln) |
| --- | --- |
| TACATACACGGACACACACACATATATATATATATA [CACACA_site5883] | 9.95 |
| CCATAAAAAGGATACACACACACACCGACATATATA [CACACA_site4653] | 10.2 |
| AATATATACATACATACATGCATACATATATATAAC [TGCATGCA_site371] | 9.37 |
| AGAATGGTTTATAAAGGTACGTAATTTTTAATTTTA [XGTACX_site383] | 9.06 |
| AATACAATTTTTAACACACACACAATAATACAGATA [CACACA_site4823] | 10.2 |
| CATACTGTTATAAAATGTACGCATATACACACACAT [XGTACX_site7256] | 9.89 |
| CACCCACCCACATACACACACATACACATATATATA [CACACA_site1722] | 10.2 |
| ATAAAAACATAAAAATGTACATATATATATATATAT [XGTACX_site7165] | 9.23 |
| CAAGCACAGAAACACACACACACACCGACACAGACA [CACACA_site4359] | 10.2 |
| AAAGAAATGAAATATACACACATACATATATACATA [CACACA_site9335] | 9.81 |
| AGTATACATATATATACACACATATATATATATATA [CACACA_site300] | 9.42 |
| AAAAAGAAAAAACTTACACACATATATACCCCCATG [CACACA_site4463] | 10.2 |
| GTACACATATATATATATATATATATATATATATAT [CACACA_negctrl_site800] | 9.25 |
| AAAAAAAAAAAAAAAACACACATTTAGCAATCTACA [CACACA_site3706] | 9.32 |
| ATATGACTGTTCATTTGTACGTATAATTATATACGT [XGTACX_site3372] | 9.33 |
| ACATATAAAATGTATACACACAAATATTACAGAGAT [CACACA_site4920] | 9.8 |
| TACATGCAAAAAATTCCACACACACCCCCACATATA [CACACA_site8329] | 10.2 |
| TTTTTTATTTTGTGCACACACATAAAAATATATATA [CACACA_site761] | 9.5 |
| TATTTTATTATACCAAGTACAAAATTTAAATATGAA [XGTACX_site5478] | 8.99 |
| TATAGTGATATATACACACACTTGTCTTGTAAAAAT [CACACA_site6594] | 9.53 |
| AAAAAACACCCATACACACACACACCGATATATATA [CACACA_site5808] | 10.2 |
| CCAAAATACATTAAACGTACATGTCCTAATAAGATA [XGTACX_site21] | 9.15 |

| Sequence | gcPBM binding intensity (ln) |
| --- | --- |
| TGTAAATATATATATACACACACACCGAAGCAATAG [CACACA_site8960] | 10.1 |
| CTTACCAAAAAACACACACACACAAAATATATAAAT [CACACA_site1870] | 10.3 |
| ATATAATTATATTCCATACACACATATATTTAAAGG [CACACA_site2958] | 9.42 |
| AATATATAAACATATACACACAAAAACATATATATA [CACACA_site4855] | 10 |
| AAAAGATGCGCATACACACAGATGAATAACAAAAAA [CACACA_site6865] | 9.74 |
| TTATATATAATATATACACACACATGTATATATAAA [CACACA_site8603] | 9.45 |
| TATATATATATATACACACACACCCTAAAAATATAT [CACACA_site1611] | 9.97 |
| TGGAGGTCAGTTCACAGTACCCAGAAACTCTACGAG [XGTACX_site2007] | 8.76 |
| TTATTTTTTAAAAGTAGTACAAATTTTTATAGAAAA [XGTACX_site7407] | 8.46 |
| TACCTATACAGACACACACACACACGCCCACAAAAA [CACACA_site6375] | 10.3 |
| TACCAAAAGAAACACACACACAAAATATATAAATAT [CACACA_site1869] | 10.2 |
| GTTCATAAATTAAACACACACACACCCCTGGATACC [CACACA_site3331] | 10.2 |
| AAGAAATATTTATACACACACACAAACATATAAATA [CACACA_site6981] | 10.2 |
| TATACATAGAAACACACACACATATATATATATATA [CACACA_site2248] | 9.79 |
| TTTGATAAATGATACACACACAATATTTATAAAATA [CACACA_site7040] | 9.72 |
| TATATATATATGTGTAGTACAACAAATATGAAAAAT [XGTACX_site4059] | 9.54 |
| TAATAAATAGGACACACACACATATATATATATTAT [CACACA_site4891] | 10.1 |
| TGAACACAGACAAATACACACAAAAAAAATAAATAA [CACACA_site4298] | 9.79 |
| AACAGACATACATACACACATACATACAGACATACA [CACACA_site1942] | 9.9 |
| CCCATGTAATATTAAACACACACTCATATAACACAA [CACACA_site7906] | 9.71 |
| TATGTGAATATAATCACACACAATACGGAAACCCAC [CACACA_site2725] | 9.77 |
| CGTATATATATATACACACACATATATATATGTAAA [CACACA_site195] | 9.69 |
